Compounds with a hit are over-represented: about 28% of the library has one in this group of screens.
CYP2C19 act = cytochrome P450 2C19 (human) activation; P33261; AID 1025; 96,000 tested, under 10 active; activation factor at 5 µM; recombinant CYP2C19, luciferin-H EGE luminescence; active compounds read high; 0 = fully inhibited enzyme, 1 = untreated enzyme;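 active means activation factor of at least 2 at 5 µM in the primary screen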
CYP2C19 inhib = human CYP2C19 inhibition. P33261. CYP2C19 Supersomes, luciferin-H EGE luminescence, 30 min. inhibition, % at 5 µM. 96,000 compounds, 21% hits;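 active means CYP2C19 inhibition above a set limit at 5 µM in the primary screen, cut at about 50% in these data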
Mac1 fbg enh = enhancers of human CD11b/CD18 binding to fibrinogen; P05107+P11215; K562 CD11b/CD18 adhesion to fibrinogen, ATPlite luminescence; activation, % at 10 µM; 93,000 compounds, 0.07% hits; AID 1499;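 active means 10 µM primary screen giving 50% or more activity, confirmed by 40% or more on retest at that dose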
CYP2C9 inh = blocks human cytochrome P450 2C9; inhibition, % at 5 µM; CYP2C9 Supersomes, luciferin-H conversion, luminescence; AID 777; 96,000 compounds, 20% hits; P11712;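 active means blocking of liver enzyme CYP2C9 beyond about 50% at 5 µM, limit read from the data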
Target sequence (P11712 whole entry, looked up): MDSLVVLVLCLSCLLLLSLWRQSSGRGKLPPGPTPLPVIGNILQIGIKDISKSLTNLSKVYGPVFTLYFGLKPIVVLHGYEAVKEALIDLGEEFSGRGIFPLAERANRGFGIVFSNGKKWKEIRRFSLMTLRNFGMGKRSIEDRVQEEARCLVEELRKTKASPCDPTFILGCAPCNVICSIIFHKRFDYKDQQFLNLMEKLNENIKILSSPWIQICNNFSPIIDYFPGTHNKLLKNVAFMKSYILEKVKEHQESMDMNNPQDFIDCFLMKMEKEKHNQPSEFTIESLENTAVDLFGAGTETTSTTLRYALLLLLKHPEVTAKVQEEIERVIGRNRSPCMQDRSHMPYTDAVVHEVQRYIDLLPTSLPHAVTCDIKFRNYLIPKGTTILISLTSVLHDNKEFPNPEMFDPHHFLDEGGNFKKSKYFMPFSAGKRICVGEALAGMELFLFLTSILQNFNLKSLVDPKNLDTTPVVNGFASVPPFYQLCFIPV
CYP2C9 act = increases human cytochrome P450 2C9 activity; P11712; recombinant CYP2C9, luciferin-H conversion, luminescence; active compounds read high; factor 1 = untreated enzyme, 0 = blocked; activation factor at 5 µM; 96,000 compounds, 1.4% hits;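 active means activation factor of 2 or more for CYP2C9 at a 5 µM dose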
CD11b adhes inh = CD11b/CD18-fibrinogen binding inhibition | 93,000 compounds, 0.54% hits | inhibition, % at 10 µM | P05107+P11215 | K562 CD11b/CD18 adhesion to fibrinogen, ATPlite luminescence; Mn2+ added to activate the integrin;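 active means primary inhibition of 50% or more at 10 µM, then 40% or more on retest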
A number is an active result; 0 = inactive; - = no result given.

SMILES	CYP2C19 act	CYP2C19 inhib	Mac1 fbg enh	CYP2C9 inh	CYP2C9 act	CD11b adhes inh
COc1ccc(CCNC(=O)CCC2COc3ccccc3O2)cc1OC (stereo unspecified)	0	0	-	67.9	0	-
COc1ccc(-c2nnc(SCC(=O)c3[nH]c(C)c(C(C)=O)c3C)o2)cc1	0	63	0	0	0	0
COc1ccc2cc(C(=O)NCc3ccco3)c(=O)oc2c1	0	0	0	0	0	0
CCC(C)c1ccc(OCCn2cc(/C=N/NC(=O)CSc3nnc(C)s3)c3ccccc32)cc1 (stereo unspecified)	0	0	0	0	0	0
CC(C)NC(=O)c1cc2c(-c3ccc(Cl)cc3)nn(C)c2s1	0	0	0	0	0	0
CCS(=O)CCSc1nc2ccccc2s1 (stereo unspecified)	0	0	-	0	0	-
Cc1ccc(C(=O)N/N=C/c2nc3ccccc3n2C)cc1	0	0	0	0	0	0
CCN1CCN(C(=O)c2cc(-c3cccnc3)nc3ccc(Br)cc23)CC1	0	0	0	0	0	0
CCCNS(=O)(=O)c1cccc(C(=O)NC2CCCc3ccccc32)c1 (stereo unspecified)	0	78.3	0	89.0	0	0
Cc1ccc2c(c1)N(Cc1ccncc1)C(=O)C(C)O2 (stereo unspecified)	0	81	0	89	0	0
Cc1cc(C)n(-c2ccc(C(=O)OCC(=O)Nc3ccc(Cl)c(S(=O)(=O)N(C)C)c3)cc2)n1	0	83	0	0	0	0
Cc1ccc2cc(C(c3nnnn3CC3CCCO3)N3CCc4ccccc4C3)c(=O)[nH]c2c1 (stereo unspecified)	0	0	0	70.9	0	0
Cn1c(SCC(=O)Nc2cc(=O)n(C)c(=O)n2C)nnc1-c1cccs1	0	0	0	0	0	0
CC(C)c1ccc(OCC(=O)NC(=S)Nc2ccc3c4c(cccc24)CC3)cc1	0	0	0	0	0	0
COc1ccccc1CC(=O)N1CCN(c2ccccn2)CC1	0	58	-	0	0	-
COc1ccc(NC(=O)NC(C)c2ccncc2)cc1OC (stereo unspecified)	0	0	0	60	0	0
CN1C=CC=C/C1=C(\C#N)c1nc2ccccc2[nH]1	0	0	0	0	0	0
CS(=O)(=O)N(CC(=O)Nc1ccc2c(c1)OCO2)c1ccc2c(c1)OCO2	0	0	0	0	0	0
CC(=O)Nc1nc(C)nc(-c2ccccc2)c1C(C)=O	0	0	0	0	0	0
CCOC(=O)N1CCN(C(=O)c2ccc(NC(=O)c3ccc(C)cc3)cc2)CC1	0	0	0	70	0	0
O=C(CSc1nnnn1-c1ccccc1)Nc1ccc(N2CCOCC2)c(Cl)c1	0	0	0	0	0	0
Cc1c(C#N)c(SCC(N)=O)nc2c1CCCC2	0	0	0	0	0	0
CCCCC(=O)Nc1nc(C)c(-c2csc(Nc3cc(Cl)ccc3OC)n2)s1	0	0	0	0	0	0
CCc1c(C)nc2ncnn2c1N1CCCC(C(=O)NCc2ccc3c(c2)OCO3)C1 (stereo unspecified)	0	0	0	70.1	0	0
Cc1nn(C(C)C(=O)N2CCOCC2)c(C)c1[N+](=O)[O-] (stereo unspecified)	-	-	0	-	-	0
SMILES	CYP2C19 act	CYP2C19 inhib	Mac1 fbg enh	CYP2C9 inh	CYP2C9 act	CD11b adhes inh
CCOC(=O)Oc1ccc2c(c1)C(C)=CC(C)(C)N2C(=O)OCC	0	56.4	0	0	0	0
CCOC(=O)C1=C(C)N=C2SC(C)C(=O)N2C1c1ccc(OC(C)=O)c(OCC)c1 (stereo unspecified)	0	65	0	63	0	0
COC(=O)C1=C(CSCc2ccco2)NC(=O)NC1c1cc(C)ccc1C (stereo unspecified)	0	91	0	80	0	0
O=C(COc1ccccc1)Nc1ccccc1N1CCCCC1	0	65.9	0	78.1	0	0
COc1cccc(C2c3c(oc4ccc(Cl)cc4c3=O)C(=O)N2c2cc(C)on2)c1OC (stereo unspecified)	0	0	0	0	0	0
CCC(=O)Nc1nc(-c2ccc3c(c2)OCCO3)cs1	0	0	0	0	0	0
CC1CCCC(C)N1C(=O)Cc1ccccc1 (stereo unspecified)	0	76	0	0	0	0
Cc1nc(NC(=O)CSc2cc(C)c3ccccc3n2)c(Cl)cc1Cl	-	-	0	-	-	0
O=S(=O)(c1ccc2ccccc2c1)N1CCCCC1	0	0	0	0	2.5	0
COc1cc(S(=O)(=O)N(Cc2ccco2)C2CCCC2)ccc1-n1cnnn1	0	98.4	0	74.2	0	0
COc1ccccc1NC(=O)N1CCN(c2cccc(C(F)(F)F)c2)CC1	0	85	0	0	2.1	0
CSC1=NCCN1C(=O)Cc1cccs1	0	0	0	0	0	0
O=C(Nc1ccccc1C(F)(F)F)c1cc(-c2cccc(O)c2)on1	0	0	0	0	0	0
CCOC(=O)N1CCN(C(=O)CS(=O)(=O)c2cn(Cc3cccc(F)c3)c3ccccc23)CC1	0	0	0	0	0	0
CCc1ccc(NC(=O)C(=O)c2cn(CC(=O)N3CCCCC3)c3ccccc23)cc1	-	-	0	-	-	0
O=C(Nc1nnc(Cc2ccc(Cl)cc2)s1)c1ccco1	0	0	0	63	0	0
COc1ccc2[nH]cc(CCN=C3SCC(=O)N3C)c2c1	0	79	0	0	0	0
Cc1noc(C)c1C(=O)OCC(=O)NC1CC1	0	0	0	0	0	0
Cc1cc(Cl)ccc1OCC(=O)N1CCCCC1	0	88	0	0	0	0
COC(=O)c1ccc(NC(=O)c2ccc(N(C)S(C)(=O)=O)cc2)cc1	0	0	0	0	0	0
Clc1ccc(N2CCN(c3cnc4ccccc4n3)CC2)cc1	0	0	0	0	0	0
O=C(NCc1ccco1)c1cc2n(n1)C(C(F)(F)F)CC(c1ccc(F)cc1)N2 (stereo unspecified)	0	0	0	0	0	0
Cc1ccc2c(c1)-c1c(cnn1CC(=O)N(CCC#N)c1ccccc1)CO2	0	0	0	0	0	0
O=C(NCC(F)(F)F)Nc1ncccn1	0	0	0	0	0	0
O=c1c2cc(N3CCOCC3)ccc2[nH]c(=S)n1CC1CCCO1 (stereo unspecified)	0	0	0	62.4	0	0
SMILES	CYP2C19 act	CYP2C19 inhib	Mac1 fbg enh	CYP2C9 inh	CYP2C9 act	CD11b adhes inh
Cc1ccc(C)c(NS(=O)(=O)c2cc(C(=O)NCc3ccccn3)ccc2Cl)c1	0	0	-	0	0	-
COc1ccc(N(CC(=O)Nc2cc(C(=O)O)ccc2C)S(=O)(=O)c2c(C)noc2C)cc1	0	0	-	0	0	-
C/C(N)=C(/C#N)C(=O)CSc1nc2ccc(C)cc2[nH]1	0	88	0	63	0	0
N=C1c2ccccc2CN1NC(=O)c1cccc(S(=O)(=O)N2CCCC2)c1	-	-	0	-	-	0
CN1CCN(/N=C/c2cccc(Cl)c2Cl)CC1	-	-	0	-	-	0
O=C(CSc1ccc(-c2ccco2)nn1)c1ccccc1	-	-	0	-	-	0
NS(=O)(=O)c1ccc(CCNC2CC(=O)N(CCc3ccccc3)C2=O)cc1 (stereo unspecified)	0	0	0	0	0	0
Cc1ccc(Nc2cc(C)nc(-c3ccccc3O)n2)cc1	0	0	0	55	0	0

Assay outcomes as filed in PubChem BioAssay.
